HCV inhibitor: HCV inhibition. Potency, µM (highest dose often 41.8 µM), usual class: inhibitors. 3.4% of 340,000 active. Huh7.5.1 HCVcc-Cre infection, luciferase reporter, 44 h. AID 651820
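Infectious HCVcc-Cre (~0.5 moi) was added to cells just after compound, with cells seeded 4 h earlier at 1,000 per well. Luciferase activity after 44 h culture reported infection; substrate was incubated 15 min at room temperature before reading.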
Pf growth 48h: P. falciparum growth inhibition at 48 hours (one generation). Potency, µM (top dose mostly 28.7 µM), hits mostly inhibitors. P. falciparum luciferase growth in erythrocytes, 48 h. 5.9% of 310,000 active
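Erythrocytes infected with P. falciparum carrying an integrated firefly luciferase reporter (2% hematocrit, 0.1% parasitemia final) were exposed to compounds in RPMI 1640 with 0.5% Albumax at 37 C, 5% CO2. Growth inhibition was scored as reduced luminescence.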
Sm TGR inh: blocks Schistosoma mansoni thioredoxin glutathione reductase. purified TGR, DTNB reduction, TNB absorbance 405 nm. Potency, µM (top dose mostly 114 µM), hits mostly inhibitors. 3% of 360,000 active; further: nearly all actives have a fitted effect of over 60% in size
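TGR 20 nM + NADPH 100 uM (dispensed conc.), cpd preinc 15 min RT; start with NADPH (500 uM addition) then DTNB (15 mM addition). Kinetic TNB absorbance, 405 nm filter. Four-parameter Hill fit across titration.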
SARS PLP yeast: inhibitors of SARS-CoV papain-like protease in yeast; S. cerevisiae expressing SARS-CoV PLpro, growth rescue; Potency, µM (doses to about 32.9 µM), usual class: activators; 0.19% of 330,000 active; calls by dose curve; further: nearly all actives have a fitted effect of over 55% in size
Pf growth 96h: inhibits malaria parasite growth, 96 h | P. falciparum luciferase reporter growth, 96 h | Potency, µM (top dose mostly 28.7 µM), most hits filed as inhibitors | 6.9% of 320,000 active
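Readout is luminescence from an integrated firefly luciferase in P. falciparum. Red cells, 2% hematocrit and 0.05% parasitemia final, were cultured with compound through two parasite generations (96 hours) at 37 C, 5% CO2.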
HCMV antiviral: blocks human cytomegalovirus replication; HFF cells, HCMV-luciferase reporter, 72 h; stronger effect = lower value; activity change, negative = inhibition, % at 57.5 µM; 4.5% of 410,000 active; in the data active means activity change below about -60%; inconclusive means no clear call, values can overlap the other calls; inactive means above about -39%
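Cell-based, HFFs, 1000 cells/well, 16 h 37C; cpds in DMSO + HCMV-luc, MOI 1 PFU/cell; 72 h 37C; OneGlo luminescence after 5 min RT; norm. to buffer vs Salinomycin 10uM.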
Large screens that a line does not name were inactive. Hits are enriched below; roughly 15% of the tested compounds scored in any of these assays. Unless noted, the call rests on the fitted dose curve; in most records, active means well fitted curve in the direction sought with a large enough effect; inconclusive means small, poorly fitted or top-dose-only effect, or another doubt; inactive means no such curve, though single readings can be large; an effect the other way counts as inactive or inconclusive.

O=C(Nc1ccc(Cl)cc1)N[C@H]1CC[C@@]23CCCN2C(=O)CCC[C@H]3C1Cc1ccccc1 (some centres not stated)	none (no result: HCV inhibitor, Pf growth 48h, Sm TGR inh, SARS PLP yeast, Pf growth 96h)
Cc1ccc(NC(=O)COc2ccc(N(C)C(=O)C(C)(C)C)cc2)cc1S(=O)(=O)N1CCCCC1	HCV inhibitor inconclusive, HCMV antiviral inconclusive (no result: Pf growth 48h, Sm TGR inh, Pf growth 96h)
COC(=O)CNC(=O)c1cc(-c2ccncc2)nc2c(C)c(Cl)ccc12	HCV inhibitor inconclusive, Pf growth 48h inconclusive
Cc1c(C=C2C(=O)N(C)C(=S)N(C)C2=O)c2ccccc2n1CC(=O)NCC1CCCO1 (configuration not stated)	Pf growth 48h inconclusive, Sm TGR inh inconclusive, Pf growth 96h 12µM
CCOC(=O)n1c2ccccc2c(=O)n1CCO	none (no result: HCV inhibitor, Pf growth 48h, Sm TGR inh, SARS PLP yeast, Pf growth 96h)
COc1ccc(S(=O)(=O)N2CCCCCC2)cc1C(=O)NCc1ccc(C)cc1	Pf growth 48h 15µM, Pf growth 96h 12µM
Cc1c(Cl)cnn1CC(=O)NC1C(=O)N2C(C(=O)O)=C(CSc3nnnn3C)CSC12 (configuration not stated)	Sm TGR inh 15.8µM, Pf growth 96h inconclusive
CS(=O)(=O)N1CCN(c2ccccc2NC(=O)Cc2ccccc2)CC1	none
CN(Cc1ccccc1)C(=O)[C@@H]1CCCN1C(=O)OC(C)(C)C	none (no result: HCV inhibitor, Pf growth 48h, Sm TGR inh, SARS PLP yeast, Pf growth 96h)
Cc1cc(C)c2c(N)c(C(=O)c3ccc(Br)cc3)oc2n1	HCV inhibitor inconclusive, Sm TGR inh inconclusive
COc1ccccc1/C=C/c1nc(S(=O)(=O)c2ccccc2)c(N(C)C)o1	HCV inhibitor inconclusive, Pf growth 48h inconclusive, Sm TGR inh 10µM, Pf growth 96h inconclusive
Cc1ccc2ccccc2c1C(O)c1ncc(-c2ccccc2Cl)[nH]1 (configuration not stated)	none (no result: HCV inhibitor, Pf growth 48h, Sm TGR inh, SARS PLP yeast, Pf growth 96h)
COCCNc1nnnc2c1sc1nc(N3CCOCC3)c3c(c12)CC(C)(C)OC3	HCV inhibitor inconclusive, Pf growth 48h inconclusive, Pf growth 96h inconclusive
Nc1nonc1-n1nnc(C(=O)N/N=C/c2ccc(F)cc2)c1-c1ccc2c(c1)OCO2	Pf growth 48h 0.12µM, Pf growth 96h 0.066µM
Cc1c(NS(=O)(=O)c2cccc([N+](=O)[O-])c2)c(=O)n(-c2ccccc2)n1C	Sm TGR inh 28µM, HCMV antiviral inconclusive
COc1ccc(NC(=O)C2CCCCN2S(=O)(=O)c2ccccc2)cc1S(=O)(=O)N1CCOCC1 (configuration not stated)	HCMV antiviral inconclusive (no result: Pf growth 48h, Sm TGR inh, SARS PLP yeast, Pf growth 96h)
C=CCc1cccc(Cl)c1OCCCNC1CCCC1	HCV inhibitor 10µM, Pf growth 48h inconclusive, Pf growth 96h inconclusive
O=S1(=O)N[C@H](c2ccccc2)COc2cc(Br)ccc21	none (no result: HCV inhibitor, Pf growth 48h, Sm TGR inh, SARS PLP yeast, Pf growth 96h)
COc1ccc(OCC(=O)N2CCCC(CO)(CCOc3ccccc3)C2)cc1 (configuration not stated)	HCV inhibitor inconclusive, Pf growth 48h inconclusive
Cc1cccc(C(=O)OCC(=O)NC(=O)Cc2ccccc2)c1O	none (no result: HCMV antiviral)
Cc1ccc2cccc(OCCCOc3ccccc3F)c2n1	HCV inhibitor 10µM
Cc1cccc(-n2nnnc2SCC(=O)Nc2ccc(N3CCN(C)CC3)cc2)c1	Pf growth 48h inconclusive, HCMV antiviral -66
Cc1ccc(OCC(=O)NC2CCCc3ccccc32)c(C)c1 (configuration not stated)	Pf growth 96h inconclusive
Cc1ccc(SCc2[nH]nc3c2C(c2ccc(C)o2)C(C#N)=C(N)O3)cc1 (configuration not stated)	Sm TGR inh 25µM
Cc1ccc(NC(=O)CN(C)C(=O)C(C)N2CCN(Cc3ccccc3C)CC2)cc1 (configuration not stated)	HCV inhibitor inconclusive, Pf growth 48h inconclusive, Pf growth 96h inconclusive
Cc1ccc(-n2ncc(C(=O)N3CCN(C(=O)c4ccco4)CC3)c2C2CCN(C(=O)OC(C)(C)C)CC2)cc1	none (no result: HCV inhibitor, Pf growth 48h, SARS PLP yeast, Pf growth 96h)
COc1ccc(CCN(C)C(=O)c2cc(S(=O)(=O)N3CCCCC3)ccc2Cl)cc1OC	HCV inhibitor inconclusive, Pf growth 48h 13µM, Pf growth 96h inconclusive
CCOCCCNC(=O)c1ccc(-c2nc(CS(=O)(=O)c3ccccc3)c(C)o2)cc1	Sm TGR inh inconclusive (no result: HCV inhibitor, Pf growth 48h, SARS PLP yeast, Pf growth 96h)
CCc1cc2c(=O)c(-c3cnn(-c4ccccc4)c3)c(C)oc2c(CN2CCCCC2)c1O	HCV inhibitor inconclusive, Pf growth 48h 14.7µM
Cc1ccc(-n2nnc(-c3nsc(NC(=O)c4ccccc4)n3)c2C)cc1	none (no result: HCV inhibitor, Pf growth 48h, SARS PLP yeast, Pf growth 96h)
CCOc1ccccc1N(CC(=O)N1CCC(C(N)=O)CC1)S(=O)(=O)c1ccc(SC)cc1	HCMV antiviral -70
COCCCn1c2nc3ccccc3nc2c2c(=O)n(-c3ccccc3OC)cnc21	none
Cc1ccc(C)c(N2C(=O)c3ccc(C(=O)Nc4ccccn4)cc3C2=O)c1	none (no result: HCV inhibitor, Pf growth 48h, Sm TGR inh, SARS PLP yeast, Pf growth 96h)
CCc1nnc(NS(=O)(=O)c2ccc(NC(=O)c3ccc(C#N)cc3)cc2)s1	Pf growth 48h inconclusive, Pf growth 96h 10µM
CC(C)Oc1ccccc1NC(=O)CSc1nc2ccccc2c(=O)n1C	HCV inhibitor inconclusive, HCMV antiviral inconclusive
CCOC(=O)C1C(=O)CC(C)(O)C(C(=O)OCC)C1c1ccc(OCC)cc1 (configuration not stated)	none
O=C(c1cc2ccccc2[nH]1)N(Cc1cccnc1)CC1CCCN(C2CCCCC2)C1 (configuration not stated)	HCV inhibitor inconclusive, Pf growth 48h 10µM, Pf growth 96h inconclusive

Screening data (PubChem BioAssay)
